Records with an inconclusive call do not appear. Active and inactive are the calls of the source. Unless noted, the call rests on the fitted dose curve; in most records, active means well fitted curve in the direction sought with a large enough effect; inconclusive means small, poorly fitted or top-dose-only effect, or another doubt; inactive means no such curve, though single readings can be large; an effect the other way counts as inactive or inconclusive.
Legend:
[1] = Dual reporter qHTS for agonist of Pregnane X Receptor (hPXR) against the NCATS DSHEA and TCM libraries: Fluorescence readout (AID 1920058)
Procedure, shortened: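 Measures viability of the PXR reporter HepG2 line by protease-substrate fluorescence (405/540 nm), taken 1 h after CellTiter-Fluor addition. Substances are tested as concentration series over a ~24 h exposure, with rifampicin as agonist control.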

[2] = molecular target: Nuclear receptor subfamily 1 group I member 2 (Homo sapiens) (UniProt O75469); assay: Dual reporter qHTS for antagonist of Pregnane X Receptor (hPXR) against the NCATS DSHEA and TCM libraries: Luminescence Readout (AID 1920060);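 further: HepG2 cells carrying hPXR luciferase reporter stimulated with rifampicin at 2 µM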
Chain of Nuclear receptor subfamily 1 group I member 2 (Homo sapiens) (O75469 whole entry, looked up): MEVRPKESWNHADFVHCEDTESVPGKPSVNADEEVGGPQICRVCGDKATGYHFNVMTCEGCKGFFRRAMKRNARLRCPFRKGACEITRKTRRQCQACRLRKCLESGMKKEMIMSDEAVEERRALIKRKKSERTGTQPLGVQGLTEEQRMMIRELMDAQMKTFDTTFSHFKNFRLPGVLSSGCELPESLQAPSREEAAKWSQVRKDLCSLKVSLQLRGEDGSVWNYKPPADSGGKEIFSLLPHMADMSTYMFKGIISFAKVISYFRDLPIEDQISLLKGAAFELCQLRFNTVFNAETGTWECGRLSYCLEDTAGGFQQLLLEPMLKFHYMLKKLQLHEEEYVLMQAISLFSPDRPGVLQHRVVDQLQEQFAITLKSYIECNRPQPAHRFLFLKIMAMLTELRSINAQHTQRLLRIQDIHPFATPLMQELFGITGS
Procedure, shortened: (§1)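 In antagonist mode, 2 uM rifampicin was added to hPXR-Luc HepG2 cells alongside test substances, incubated 24 h at 37 C; luminescence gave reporter activity, and CellTiter-Fluor fluorescence (405/540 nm) gave viability.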

[3] = Dual reporter qHTS for antagonist of Pregnane X Receptor (hPXR) against the NCATS DSHEA and TCM libraries: Fluorescence Readout (AID 1920061)
Procedure, shortened: as §1

[4] = molecular target: Cytochrome P450 3A4 (Homo sapiens) (UniProt P08684); assay: qHTS Assay for Inhibitors and Substrates of Cytochrome P450 3A4 (AID 884); further: series mostly up to about 57 µM; nearly all actives have a fitted effect of over 50% in size
Chain of Cytochrome P450 3A4 (Homo sapiens) (P08684 whole entry, looked up): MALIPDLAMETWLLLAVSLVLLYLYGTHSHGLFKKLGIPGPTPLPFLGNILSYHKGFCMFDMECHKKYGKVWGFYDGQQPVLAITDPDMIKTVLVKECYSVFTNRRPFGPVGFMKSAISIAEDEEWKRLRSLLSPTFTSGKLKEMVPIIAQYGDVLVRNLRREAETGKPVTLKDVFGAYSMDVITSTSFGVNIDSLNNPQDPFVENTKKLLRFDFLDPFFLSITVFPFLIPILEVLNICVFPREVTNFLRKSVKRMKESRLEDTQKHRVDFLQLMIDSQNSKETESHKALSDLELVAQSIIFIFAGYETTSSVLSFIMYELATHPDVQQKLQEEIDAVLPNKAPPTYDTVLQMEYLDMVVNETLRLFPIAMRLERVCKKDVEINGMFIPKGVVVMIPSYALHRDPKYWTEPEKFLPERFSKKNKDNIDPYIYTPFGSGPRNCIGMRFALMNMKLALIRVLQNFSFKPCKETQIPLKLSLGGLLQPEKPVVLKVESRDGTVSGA
Procedure, shortened: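 20 nM human CYP3A4 with 25 uM Luciferin-PPXE (at KM) in 200 mM KPO4, preincubated 10 min with compound; NADPH regeneration started a 60 min RT reaction. Luciferin detected by luminescence, normalized to 57 uM ketoconazole as full inhibition.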

[5] = S16 Schwann cell viability assay (CellTiter-Glo assay) (AID 624031);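 further: cellular ATP luminescence as a viability measure; series mostly up to about 58 µM; nearly all actives have a fitted effect of over 70% in size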
Procedure, shortened: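 Native S16 rat Schwann cells in DMEM/10% FBS without phenol red were incubated overnight, then exposed to compounds for 24 h at 37 °C/5% CO2. Viability was read as ATP luminescence (CellTiter-Glo), normalized to no-cell wells and DMSO (0%).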

[6] = S16 Schwann cell PMP22 intronic element beta-lactamase assay (AID 624044; calls by dose curve; further: nearly all actives have a fitted effect of over 15% in size)
Procedure, shortened: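 Rat S16 Schwann cells with beta-Lac driven by a PMP22 intronic element, compound-treated 24 h at 37 °C. LiveBLAzer FRET B/G read: 460 nm normalized to potassium clavulanate vs DMSO; 535 nm FRET as viability; concentration-effect curves classified.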

[7] = molecular target: Rap guanine nucleotide exchange factor 3 (Homo sapiens) (UniProt O95398); assay: Confirmatory qHTS for antagonist of cAMP-regulated guanine nucleotide exchange factor 3 (EPAC1) (AID 1645880); further: nearly all actives have a fitted effect of over 55% in size
Chain of Rap guanine nucleotide exchange factor 3 (Homo sapiens) (O95398 whole entry, looked up): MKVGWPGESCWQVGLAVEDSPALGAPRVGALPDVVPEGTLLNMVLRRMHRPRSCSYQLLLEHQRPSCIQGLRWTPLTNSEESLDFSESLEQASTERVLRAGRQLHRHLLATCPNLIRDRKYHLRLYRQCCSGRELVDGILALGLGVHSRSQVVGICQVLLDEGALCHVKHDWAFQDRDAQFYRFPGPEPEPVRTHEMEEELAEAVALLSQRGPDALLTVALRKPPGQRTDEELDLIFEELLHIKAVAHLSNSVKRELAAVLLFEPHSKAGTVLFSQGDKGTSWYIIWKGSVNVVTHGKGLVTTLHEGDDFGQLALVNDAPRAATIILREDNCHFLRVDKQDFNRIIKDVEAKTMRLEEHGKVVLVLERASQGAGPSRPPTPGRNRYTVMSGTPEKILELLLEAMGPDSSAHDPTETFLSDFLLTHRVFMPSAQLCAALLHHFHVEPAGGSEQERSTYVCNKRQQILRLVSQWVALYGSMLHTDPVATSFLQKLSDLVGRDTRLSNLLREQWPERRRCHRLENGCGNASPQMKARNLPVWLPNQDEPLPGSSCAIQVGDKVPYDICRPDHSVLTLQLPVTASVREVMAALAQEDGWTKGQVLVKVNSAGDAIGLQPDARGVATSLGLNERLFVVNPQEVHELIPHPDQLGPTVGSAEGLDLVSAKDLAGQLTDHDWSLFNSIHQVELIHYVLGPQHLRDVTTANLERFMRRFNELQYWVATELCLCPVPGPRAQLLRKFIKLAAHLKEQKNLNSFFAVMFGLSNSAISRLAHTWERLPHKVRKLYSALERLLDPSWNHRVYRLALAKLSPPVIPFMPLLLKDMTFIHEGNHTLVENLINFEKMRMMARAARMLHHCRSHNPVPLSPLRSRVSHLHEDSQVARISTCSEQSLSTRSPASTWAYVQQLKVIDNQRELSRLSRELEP
Procedure, shortened: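 Nucleotide exchange uses 100 nM EPAC1, 250 nM RAP1B-BODIPY-GDP and 50 uM GDP, with compounds in a concentration-titration series. After 5 min at room temperature, fluorescence (480 nm ex/540 nm em) is read every 5 min for 30 min. Data are normalized to control ATA and DMSO.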

[8] = molecular target: Rap guanine nucleotide exchange factor 3 (Homo sapiens) (UniProt O95398); assay: Confirmatory qHTS for agonist of cAMP-regulated guanine nucleotide exchange factor 3 (EPAC1) (AID 1645881);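 further: EPAC1 catalysed release of BODIPY-GDP from Rap1B seen as fluorescence loss; nearly all actives have a fitted effect of over 75% in size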
[9] = molecular target: Rap guanine nucleotide exchange factor 4 (Homo sapiens) (UniProt Q8WZA2); assay: Confirmatory qHTS for agonist of cAMP-regulated guanine nucleotide exchange factor 4 (EPAC2) (AID 1645884);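 further: nucleotide exchange releases bodipy-GDP from Rap1 and this lowers its fluorescence; nearly all actives have a fitted effect of over 65% in size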
Chain of Rap guanine nucleotide exchange factor 4 (Homo sapiens) (Q8WZA2 whole entry, looked up): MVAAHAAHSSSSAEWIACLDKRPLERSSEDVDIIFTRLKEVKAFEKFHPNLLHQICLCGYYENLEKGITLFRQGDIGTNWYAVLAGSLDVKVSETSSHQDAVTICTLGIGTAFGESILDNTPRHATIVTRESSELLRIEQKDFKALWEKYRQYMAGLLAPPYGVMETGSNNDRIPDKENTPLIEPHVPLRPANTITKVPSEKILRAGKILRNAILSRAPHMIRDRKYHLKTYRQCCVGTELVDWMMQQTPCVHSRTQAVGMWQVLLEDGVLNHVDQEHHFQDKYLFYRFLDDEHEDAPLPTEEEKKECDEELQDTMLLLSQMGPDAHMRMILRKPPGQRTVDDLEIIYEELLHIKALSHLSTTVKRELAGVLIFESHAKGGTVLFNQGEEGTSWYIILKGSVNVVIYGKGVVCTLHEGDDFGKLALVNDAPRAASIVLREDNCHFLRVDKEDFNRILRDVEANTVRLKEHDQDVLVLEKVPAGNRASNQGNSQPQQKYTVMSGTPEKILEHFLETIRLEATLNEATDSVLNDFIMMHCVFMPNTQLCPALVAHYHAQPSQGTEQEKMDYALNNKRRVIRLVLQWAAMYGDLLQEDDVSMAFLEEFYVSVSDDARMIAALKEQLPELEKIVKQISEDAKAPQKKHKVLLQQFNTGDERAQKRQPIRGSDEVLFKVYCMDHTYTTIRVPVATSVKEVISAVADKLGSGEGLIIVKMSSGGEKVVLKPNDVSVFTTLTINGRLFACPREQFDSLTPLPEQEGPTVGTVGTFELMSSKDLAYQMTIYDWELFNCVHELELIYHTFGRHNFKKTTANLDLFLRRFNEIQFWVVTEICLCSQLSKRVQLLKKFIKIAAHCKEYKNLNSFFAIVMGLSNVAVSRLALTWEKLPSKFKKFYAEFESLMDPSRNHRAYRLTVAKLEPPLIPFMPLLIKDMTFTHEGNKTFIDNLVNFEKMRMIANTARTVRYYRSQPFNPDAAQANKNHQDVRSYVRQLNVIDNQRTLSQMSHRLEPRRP

[10] = molecular target: Rap guanine nucleotide exchange factor 4 (Homo sapiens) (UniProt Q8WZA2); assay: Confirmatory qHTS for antagonist of cAMP-regulated guanine nucleotide exchange factor 4 (EPAC2) (AID 1645885); further: nearly all actives have a fitted effect of over 25% in size
[11] = molecular target: Rap guanine nucleotide exchange factor 3 (Homo sapiens) (UniProt O95398); assay: Counterscreen qHTS for agonist of cAMP-regulated guanine nucleotide exchange factor 3 (EPAC1) (AID 1645889); further: nearly all actives have a fitted effect of over 40% in size
Procedure, shortened: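 Measured: fluorescence of BODIPY-GDP bound to Rap1B, which falls as exchange proceeds. Conditions include 50 uM competing GDP, 5 and 30 min reads, and a later cAMP challenge for antagonist detection.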

Measured: Potency

C[C@H]1[C@H](C)CC[C@]2(C(=O)O)CC[C@]3(C)C(=CC[C@@H]4[C@@]5(C)CC[C@H](O)C(C)(C)[C@@H]5CC[C@]43C)[C@H]12
inactive: [1] | [2] | [3]

COC1=C(OC)C(=O)C(C/C=C(\C)CC/C=C(\C)CC/C=C(\C)CC/C=C(/C)CC/C=C(\C)CC/C=C(\C)CC/C=C(\C)CC/C=C(\C)CC/C=C(\C)CCC=C(C)C)=C(C)C1=O
inactive: [4]

CC(/C=C1\SC(=S)N(CC(=O)O)C1=O)=C\c1ccccc1
not listed: [1] | [2] | [3] | [4]
inactive: all other assays above

— PubChem BioAssay (NCATS)
